Laboratory results reported in the supplement of paper PMC10849652.
Targets with a hit are over-represented here; the source holds about 8,800 in all. About 0.5% of all pairs of compound and target were hits.

Columns and labels:
Assay in all cases: log2 fold change, soluble protein after heating vs DMSO (PISA); higher = thermal stabilisation; K562 lysate, 10 uM; active = over 0.2 and 3.5 SD of the protein, either way, in both replicates (recomputed)
[1] = compound: Cc1cn(-c2cc(NC(=O)c3ccc(C)c(Nc4nccc(-c5cccnc5)n4)c3)cc(C(F)(F)F)c2)cn1 [nilotinib]
How it was run: (§1)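 The values are log-two fold changes in thermal stability compared with solvent controls and come from duplicates. They were obtained by TMTpro 16plex LC-MS/MS, with channel sums equalised, on the supernatant after 21,000xg for 90 min. That supernatant came from crude K562 extract at 1 mg/mL protein treated with 10 μM compound for 30 min, heated for 3 min across 48°C-58°C, pooled and brought to 0.5% NP-40 at 4°C.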

[2] = compound: Cc1nc(Nc2n[nH]c3c2CN(C(=O)N[C@H](CN(C)C)c2ccccc2)C3(C)C)c2sccc2n1
How it was run: as §1

[3] = compound: Cc1nc(Nc2ncc(C(=O)Nc3c(C)cccc3Cl)s2)cc(N2CCN(CCO)CC2)n1 [dasatinib]
How it was run: as §1

[4] = compound: Cc1ncc(-c2ccnc(Nc3ccc(S(C)(=O)=O)cc3)n2)n1C(C)C
How it was run: as §1

[5] = compound: Cn1cc(-c2ccc3c(c2)CCN3C(=O)Cc2cccc(C(F)(F)F)c2)c2c(N)ncnc21
How it was run: as §1

[6] = compound: Cn1cc(CNCC2CCN(c3ncc(C(=O)NO)cn3)CC2)c2ccccc21 [quisinostat]
How it was run: as §1

[7] = compound: Cn1cncc1[C@@](N)(c1ccc(Cl)cc1)c1ccc2c(c1)c(-c1cccc(Cl)c1)cc(=O)n2C [tipifarnib]
How it was run: as §1

[8] = compound: NC(=O)Nc1cc(-c2cccc(F)c2)sc1C(=O)N[C@H]1CCCNC1
How it was run: as §1

[9] = compound: NC(=O)c1cnc(N[C@@H]2CCCC[C@@H]2N)nc1Nc1cccc(-n2nccn2)c1
How it was run: as §1

[10] = compound: NC1(c2ccc(-c3nc4ccn5c(=O)[nH]nc5c4cc3-c3ccccc3)cc2)CCC1
How it was run: as §1

[11] = compound: NCC(=O)Nc1ccc(-n2nc(C(F)(F)F)cc2-c2ccc3c(ccc4ccccc43)c2)cc1
How it was run: as §1

[12] = compound: O=C(CCCCCCC(=O)Nc1ccccc1)NO [vorinostat]
How it was run: as §1

[13] = compound: O=C(O)c1ccc2c(c1)nc(Nc1cccc(Cl)c1)c1ccncc12 [silmitasertib]
How it was run: as §1

[14] = compound: O=C1NC(=O)C(c2cnc3ccccn23)=C1c1cn2c3c(cc(F)cc13)CN(C(=O)N1CCCCC1)CC2
How it was run: as §1

[15] = compound: c1cn2cc(-c3ccc4cn[nH]c4c3)nc(Nc3ccc(N4CCOCC4)cc3)c2n1 [entospletinib]
How it was run: as §1

Measured: log2 fold change

RNF40 (UniProt O75150)
Chain of UniProt O75150 (O75150 whole entry, looked up): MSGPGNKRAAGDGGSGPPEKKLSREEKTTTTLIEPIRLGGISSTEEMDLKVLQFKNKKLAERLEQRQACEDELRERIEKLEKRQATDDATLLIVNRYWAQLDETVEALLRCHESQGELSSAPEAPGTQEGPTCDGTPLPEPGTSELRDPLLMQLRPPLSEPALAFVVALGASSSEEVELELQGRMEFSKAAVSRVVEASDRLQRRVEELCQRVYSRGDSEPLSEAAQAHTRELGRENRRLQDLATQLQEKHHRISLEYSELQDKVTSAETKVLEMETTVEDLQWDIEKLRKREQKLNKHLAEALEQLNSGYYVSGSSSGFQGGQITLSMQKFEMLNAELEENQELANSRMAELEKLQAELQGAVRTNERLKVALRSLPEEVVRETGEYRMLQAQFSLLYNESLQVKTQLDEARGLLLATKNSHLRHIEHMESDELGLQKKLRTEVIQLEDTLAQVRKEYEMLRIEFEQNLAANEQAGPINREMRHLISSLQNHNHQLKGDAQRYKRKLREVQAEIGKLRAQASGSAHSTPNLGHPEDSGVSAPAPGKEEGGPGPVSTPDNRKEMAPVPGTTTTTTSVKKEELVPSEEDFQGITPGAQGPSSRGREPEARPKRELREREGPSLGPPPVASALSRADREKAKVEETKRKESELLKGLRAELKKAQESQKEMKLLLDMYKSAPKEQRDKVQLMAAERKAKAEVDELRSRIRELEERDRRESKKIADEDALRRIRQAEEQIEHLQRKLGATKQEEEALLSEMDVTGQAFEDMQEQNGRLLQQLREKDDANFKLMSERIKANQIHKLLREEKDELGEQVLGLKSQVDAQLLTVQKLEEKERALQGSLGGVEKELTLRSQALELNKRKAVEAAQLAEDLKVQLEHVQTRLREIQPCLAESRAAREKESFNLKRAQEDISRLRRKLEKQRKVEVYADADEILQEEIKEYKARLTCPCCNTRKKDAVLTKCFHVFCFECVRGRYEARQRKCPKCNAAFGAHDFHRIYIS
inactive: [1] -0.022 | [2] 0.009 | [3] -0.012 | [4] 0.003 | [5] 0.031 | [6] -0.029 | [7] 0.003 | [8] 0.031 | [9] 0.009 | [10] -0.012 | [11] 0.015 | [13] 0.032 | [14] -0.007 | [15] -0.022
active: [12] -0.237

RPL28 (UniProt P46779)
inactive: [1] -0.018 | [2] -0.011 | [3] 0.009 | [4] -0.015 | [5] -0.005 | [6] 0.08 | [7] 0.002 | [8] -0.028 | [9] -0.011 | [10] -0.023 | [11] 0.012 | [12] 0.033 | [13] 0.008 | [14] 0.043 | [15] 0.007

RPL31 (UniProt P62899)
inactive: [1] 0.007 | [2] -0.034 | [3] 0.046 | [4] -0.036 | [5] -0.038 | [6] 0.043 | [7] 0.021 | [8] -0.004 | [9] -0.018 | [10] 0.005 | [11] 0.003 | [12] 0.126 | [13] 0.007 | [14] 0.06 | [15] 0.021

RNF168 (UniProt Q8IYW5)
Chain of UniProt Q8IYW5 (Q8IYW5 whole entry, looked up): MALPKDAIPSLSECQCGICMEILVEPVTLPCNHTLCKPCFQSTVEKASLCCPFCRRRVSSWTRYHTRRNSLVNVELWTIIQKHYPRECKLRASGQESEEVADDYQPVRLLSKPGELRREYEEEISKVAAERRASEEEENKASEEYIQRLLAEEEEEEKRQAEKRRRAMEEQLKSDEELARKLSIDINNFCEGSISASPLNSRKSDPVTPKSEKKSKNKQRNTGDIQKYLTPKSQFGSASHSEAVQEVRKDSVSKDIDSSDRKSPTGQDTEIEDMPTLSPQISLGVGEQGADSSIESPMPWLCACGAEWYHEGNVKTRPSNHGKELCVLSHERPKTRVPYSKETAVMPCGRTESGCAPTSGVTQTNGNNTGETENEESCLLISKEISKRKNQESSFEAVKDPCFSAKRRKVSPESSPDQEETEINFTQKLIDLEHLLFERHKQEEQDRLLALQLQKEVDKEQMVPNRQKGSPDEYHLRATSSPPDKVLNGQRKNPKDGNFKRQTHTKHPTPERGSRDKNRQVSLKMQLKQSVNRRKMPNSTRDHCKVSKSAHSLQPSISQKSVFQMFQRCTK
inactive: [1] 0.144 | [2] 0.085 | [3] 0.064 | [4] -0.186 | [5] 0.006 | [6] -0.019 | [7] 0.016 | [8] -0.009 | [9] -0.02 | [10] 0.018 | [11] 0.056 | [12] -0.313 | [13] 0.025 | [14] -0.046 | [15] 0.042

REEP6 (UniProt Q96HR9)
Chain of UniProt Q96HR9 (Q96HR9 whole entry, looked up): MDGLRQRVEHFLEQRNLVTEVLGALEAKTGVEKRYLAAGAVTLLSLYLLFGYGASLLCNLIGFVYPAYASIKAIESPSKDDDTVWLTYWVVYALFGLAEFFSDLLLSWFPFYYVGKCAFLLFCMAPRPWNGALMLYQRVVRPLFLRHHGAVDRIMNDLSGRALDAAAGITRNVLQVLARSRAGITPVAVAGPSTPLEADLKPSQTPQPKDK
inactive: [1] 0.058 | [2] 0.1 | [3] 0.204 | [4] 0.041 | [5] 0.009 | [6] -0.072 | [7] 0.001 | [8] -0.03 | [9] 0.155 | [10] -0.023 | [11] -0.031 | [12] 0.068 | [13] -0.083 | [14] -0.028 | [15] -0.059

RNF213, A0A0A0MTC1
inactive: [1] 0.015 | [2] -0.016 | [3] -0.027 | [4] -0.019 | [5] 0.035 | [6] -0.033 | [7] 0.001 | [8] 0.071 | [9] 0.015 | [10] -0.016 | [11] 0.022 | [13] 0.032 | [14] 0.007 | [15] 0.052
active: [12] -0.381

RAI14 isoform 2 (UniProt Q9P0K7)
Chain of UniProt Q9P0K7 (Q9P0K7 whole entry, looked up): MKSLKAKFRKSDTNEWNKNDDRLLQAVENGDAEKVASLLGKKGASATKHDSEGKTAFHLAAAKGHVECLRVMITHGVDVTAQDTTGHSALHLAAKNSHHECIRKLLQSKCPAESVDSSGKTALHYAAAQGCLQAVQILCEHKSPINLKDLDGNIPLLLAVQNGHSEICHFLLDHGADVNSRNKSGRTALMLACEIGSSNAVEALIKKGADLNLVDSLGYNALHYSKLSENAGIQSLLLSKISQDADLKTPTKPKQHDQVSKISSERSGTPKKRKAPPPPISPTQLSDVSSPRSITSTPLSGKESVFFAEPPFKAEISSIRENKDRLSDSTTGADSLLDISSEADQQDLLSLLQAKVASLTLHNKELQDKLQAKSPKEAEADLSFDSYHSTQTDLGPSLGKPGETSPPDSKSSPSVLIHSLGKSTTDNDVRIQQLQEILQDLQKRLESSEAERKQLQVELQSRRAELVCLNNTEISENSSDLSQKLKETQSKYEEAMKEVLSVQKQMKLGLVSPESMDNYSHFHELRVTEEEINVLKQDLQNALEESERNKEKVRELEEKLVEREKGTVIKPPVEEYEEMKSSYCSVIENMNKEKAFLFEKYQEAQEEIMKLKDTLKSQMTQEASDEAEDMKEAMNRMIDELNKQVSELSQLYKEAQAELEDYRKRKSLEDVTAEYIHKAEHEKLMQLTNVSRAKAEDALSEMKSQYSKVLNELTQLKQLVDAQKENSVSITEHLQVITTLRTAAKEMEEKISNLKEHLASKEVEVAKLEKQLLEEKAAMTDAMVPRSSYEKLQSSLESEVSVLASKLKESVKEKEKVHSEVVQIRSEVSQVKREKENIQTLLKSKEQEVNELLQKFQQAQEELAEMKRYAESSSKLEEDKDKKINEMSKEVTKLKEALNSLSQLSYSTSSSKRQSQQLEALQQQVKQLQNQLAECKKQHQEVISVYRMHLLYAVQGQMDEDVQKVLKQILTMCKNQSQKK
inactive: [1] -0.004 | [2] -0.006 | [3] -0.003 | [4] -0.05 | [5] 0.013 | [6] -0.023 | [7] -0.036 | [8] -0.02 | [9] 0.012 | [10] -0.013 | [11] 0.005 | [13] 0.022 | [14] 0.015 | [15] -0.003
active: [12] -0.254

SESN2 (UniProt P58004)
Chain of UniProt P58004 (P58004 whole entry, looked up): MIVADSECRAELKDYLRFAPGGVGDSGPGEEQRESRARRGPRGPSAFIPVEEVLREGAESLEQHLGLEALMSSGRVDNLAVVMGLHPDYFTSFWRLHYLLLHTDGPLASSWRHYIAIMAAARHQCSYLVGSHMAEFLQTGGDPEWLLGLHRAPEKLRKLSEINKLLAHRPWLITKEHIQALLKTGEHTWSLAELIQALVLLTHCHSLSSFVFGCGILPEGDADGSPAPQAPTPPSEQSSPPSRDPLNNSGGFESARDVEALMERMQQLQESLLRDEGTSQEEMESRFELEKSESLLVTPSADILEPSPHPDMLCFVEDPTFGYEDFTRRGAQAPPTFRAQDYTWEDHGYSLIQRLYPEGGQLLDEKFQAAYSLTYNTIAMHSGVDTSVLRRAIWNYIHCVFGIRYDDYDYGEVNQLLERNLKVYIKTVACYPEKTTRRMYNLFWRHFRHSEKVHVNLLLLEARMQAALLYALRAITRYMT
inactive: [1] 0.019 | [2] 0.027 | [3] -0.023 | [4] 0.021 | [5] 0.028 | [6] -0.051 | [7] 0.007 | [8] 0.092 | [9] 0.034 | [10] -0.057 | [11] 0.006 | [13] 0.066 | [14] 0.022 | [15] 0.073
active: [12] -0.367

RIOK1 (UniProt Q9BRS2)
Chain of UniProt Q9BRS2 (Q9BRS2 whole entry, looked up): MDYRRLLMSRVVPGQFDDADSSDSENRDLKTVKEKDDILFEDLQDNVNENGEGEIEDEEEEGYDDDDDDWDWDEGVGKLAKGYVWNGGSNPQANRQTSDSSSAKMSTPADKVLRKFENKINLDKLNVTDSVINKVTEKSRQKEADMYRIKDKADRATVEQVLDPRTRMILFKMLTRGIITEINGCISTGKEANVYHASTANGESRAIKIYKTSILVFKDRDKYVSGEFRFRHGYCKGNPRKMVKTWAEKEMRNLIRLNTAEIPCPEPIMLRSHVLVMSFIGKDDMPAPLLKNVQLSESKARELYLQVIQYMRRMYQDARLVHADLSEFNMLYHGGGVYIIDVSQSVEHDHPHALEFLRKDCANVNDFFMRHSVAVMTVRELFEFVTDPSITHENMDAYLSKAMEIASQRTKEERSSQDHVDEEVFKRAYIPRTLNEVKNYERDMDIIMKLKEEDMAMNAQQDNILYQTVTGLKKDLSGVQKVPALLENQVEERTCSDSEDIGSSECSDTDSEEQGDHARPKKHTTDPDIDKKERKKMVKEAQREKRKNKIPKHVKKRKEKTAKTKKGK
active: [13] 0.358
inactive: [1] -0.018 | [2] 0.06 | [3] -0.018 | [4] 0.072 | [5] 0.008 | [6] -0.007 | [7] 0.003 | [8] -0.012 | [9] -0.033 | [10] -0.072 | [11] 0.016 | [12] -0.035 | [14] -0.02 | [15] 0.029

RPS29 (UniProt P62273)
inactive: [1] 0.117 | [2] 0.072 | [3] 0.22 | [4] 0.061 | [5] 0.112 | [6] 0.361 | [7] 0.094 | [8] -0.116 | [9] -0.024 | [10] -0.068 | [11] -0.105 | [12] 0.145 | [13] -0.03 | [14] 0.205 | [15] -0.085

RAB6D (UniProt Q53S08)
Chain of UniProt Q53S08 (Q53S08 whole entry, looked up): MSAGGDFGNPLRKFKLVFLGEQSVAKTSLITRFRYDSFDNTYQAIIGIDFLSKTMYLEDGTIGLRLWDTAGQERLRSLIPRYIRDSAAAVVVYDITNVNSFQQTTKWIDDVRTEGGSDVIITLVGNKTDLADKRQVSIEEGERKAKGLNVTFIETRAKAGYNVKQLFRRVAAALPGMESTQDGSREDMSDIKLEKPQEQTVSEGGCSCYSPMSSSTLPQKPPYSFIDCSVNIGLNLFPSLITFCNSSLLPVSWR
inactive: [1] -0.028 | [2] -0.019 | [3] -0.004 | [4] 0.111 | [5] -0.008 | [6] -0.056 | [7] -0.162 | [8] -0.006 | [9] -0.013 | [10] -0.064 | [11] -0.012 | [12] 0.151 | [13] -0.02 | [14] -0.011 | [15] -0.01
